FBW7 act = FBW7 E3 ligase activators, primary screen, biochemical, AlphaScreen, human. F-box/WD repeat-containing protein 7 (Homo sapiens), Q969H0. AlphaScreen FBW7–phospho-cyclin E peptide binding, activator screen. normalized activity (activation), % at 26.1 µM. hit rate 0.13% among 650,000; in the data active = normalized activity above about 1.9%;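 note: purified mutant Fbw7 with reduced substrate affinity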
GPR151 activ = activators of human GPR151, primary screen, cell-based, PathHunter beta-arrestin, luminescence; G-protein coupled receptor 151 (Homo sapiens), Q8TDV0; PathHunter beta-arrestin GPR151 cells; activation, % at 11.2 µM; hit rate 1% among 650,000; in the data active = activation above about 4.9%
MITF inh = MITF inhibitors, primary screen, biochemical, AlphaScreen, human; Microphthalmia-associated transcription factor (Homo sapiens), O75030; AlphaScreen MITF homodimerization, bead proximity signal; inhibition, % at 2.6 µM; hit rate 0.91% among 650,000; in the data active = inhibition above about 50%
Target sequence (O75030 whole entry, looked up): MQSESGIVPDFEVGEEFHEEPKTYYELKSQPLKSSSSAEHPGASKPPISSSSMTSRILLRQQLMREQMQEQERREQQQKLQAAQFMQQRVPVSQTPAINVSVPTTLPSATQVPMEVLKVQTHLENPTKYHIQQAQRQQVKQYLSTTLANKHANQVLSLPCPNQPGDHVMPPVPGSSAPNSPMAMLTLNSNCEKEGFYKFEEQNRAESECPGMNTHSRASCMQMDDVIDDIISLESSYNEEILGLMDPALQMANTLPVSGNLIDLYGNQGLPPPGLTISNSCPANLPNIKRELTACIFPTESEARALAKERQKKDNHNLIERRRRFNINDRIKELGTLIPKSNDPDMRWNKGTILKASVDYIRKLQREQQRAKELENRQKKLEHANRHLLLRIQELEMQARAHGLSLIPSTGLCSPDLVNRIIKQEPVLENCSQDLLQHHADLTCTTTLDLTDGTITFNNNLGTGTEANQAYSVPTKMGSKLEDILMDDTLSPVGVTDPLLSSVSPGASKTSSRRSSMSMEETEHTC
TEAD-YAP block = TEAD-YAP interaction inhibition, primary screen, TEAD-YAP interaction inhibitor project, luminescence, HEK-TIYL cells; TEAD-Gal4/YAP UAS-luciferase luminescence; inhibition, % at 9.12 µM; hit rate 1.4% among 640,000; AID 1259422, 2018; in the data active = inhibition above about 32%
Large screens that a line does not name were inactive; ! = not confirmed by another sample. This is a sample that favours compounds with a hit; in the whole collection about 3.5% have one here.

Cc1nnc2c(NCCCN3CCC(Cc4ccccc4)CC3)nc3ccccc3n12	none
COc1cc(CCC(=O)Nc2nnc(C)s2)cc(OC)c1OC	TEAD-YAP block 55
COc1ccc([N+](=O)[O-])cc1NS(=O)(=O)c1ccc([N+](=O)[O-])cc1	none
COc1ccc(NC(=S)NCC(c2ccco2)N2CCCC2)cc1 (stereo not drawn)	none
O=C1NC(=S)N/C1=C/c1ccc(-c2ccc3c(c2)C(=O)OC3)o1	FBW7 act 2.5
CCOC(=O)c1c(NC(=O)C#Cc2ccccc2)sc2c1CCCC2	none
CCN1CCN(CCOc2ccc3ccccc3c2)CC1	none
Nc1nc(-c2ccco2)nn1C(=O)c1ccccc1	FBW7 act 2.0
CCOc1ccc(Nc2nc(-c3c(C)nc4ncccn34)cs2)cc1	TEAD-YAP block 58.4
CCNc1cc(C)nc(N2CCN(C(=O)c3c(F)cccc3Cl)CC2)n1	none
CC(=O)c1ccc(NC(=O)CSc2nnc(C)n2-n2cccc2)cc1	none
CCCCOc1ccccc1/C=C1/SC(N2CCOCC2)=NC1=O	TEAD-YAP block 41
Cc1nn(C(=O)Nc2cccc(C(F)(F)F)c2)c(C)c1Sc1ncccn1	none (no result: FBW7 act, MITF inh, TEAD-YAP block)
Cc1nnc(SCC(=O)Nc2ccc3ccccc3c2)s1	FBW7 act 2.0
Oc1c(C(Nc2ccccc2)c2ccccn2)ccc2cccnc12 (stereo not drawn)	MITF inh 94
COc1ccc(COC(=O)C2=C(C)NC3=C(C(=O)CC(C)(C)C3)C2c2ccc(-c3ccccc3)cc2)cc1 (stereo not drawn)	none
S=c1sc2c(N3CCCCCC3)ncnc2n1-c1ccccc1	none
COC(=O)c1cc(S(=O)(=O)N2CCc3ccccc32)cn1C	none
Cc1ccc(CC2(CCC(=O)N3CCC(OCc4ccccc4)CC3)CCC(=O)N2)cc1 (stereo not drawn)	none
CN(C)CCN(C)Cc1ccc(N(C)C)cc1	none
Oc1ccc(Br)cc1CN1CCC(N2CCCCC2)CC1	none
O=C(Nc1ccc2c(c1)N(C(=O)c1ccco1)CC2)c1cccs1	none
O=C(O)c1ccc2c3c(cccc13)C(=O)N(c1cccc(C(F)(F)F)c1)C2=O	none
O=C(c1cc(Cl)cc(Cl)c1)N1CCN(C(=O)c2cc(Cl)cc(Cl)c2)CC1	none
Cc1cc(C)c(C#N)c(SCc2nc3ccccc3[nH]2)n1	none
O=C(NCCc1ccccc1)c1ccc(Br)cc1	none
NNC(=O)c1[nH]c2ccccc2c1Cl	TEAD-YAP block 47
CC(C)Oc1ccc(C(=O)NCc2ccccc2)cc1	FBW7 act 2.5
O=C(COC(=O)c1ccc([N+](=O)[O-])cc1)c1ccc(F)cc1	none
Cn1nnnc1SCC(=O)NC(=O)NC(C)(C)C	none
NC(=O)C1CCN(C(=O)/C=C/c2ccc([N+](=O)[O-])cc2)CC1	none
COc1ccc(C2C(C(=O)N3CCN(c4ccccc4OC)CC3)c3ccccc3C(=O)N2c2ccc(OC)cc2)cc1 (stereo not drawn)	TEAD-YAP block 34
O=C(O)c1ccc(NC(=O)c2cc3cc(Cl)cc(Cl)c3oc2=O)cc1	none
COc1ccc(/C=C2/NC(=S)NC2=O)cc1O	TEAD-YAP block 39.6
O=C1C=C(Nc2ccc(Cl)cc2)CC(c2ccccc2)C1 (stereo not drawn)	TEAD-YAP block 33
CCC1(C)Cc2c(sc3nc(SCC(=O)c4ccccc4)n(-c4ccc(OC)cc4)c(=O)c23)CO1 (stereo not drawn)	none
CCOc1ccc(C2C(C#N)=C(N)N(c3ccc(OC)cc3)C3=C2C(=O)CCC3)cc1 (stereo not drawn)	TEAD-YAP block 50
N#Cc1ccccc1NC(=O)Cn1cc([N+](=O)[O-])cn1	none
Cc1ccc(CCNC(=O)NCc2noc3ccccc23)cc1	none
O=C1c2ccccc2C(=O)N1CCS(=O)(=O)N1CCN(Cc2ccccc2)CC1	none
COc1cc(C(C)=O)ccc1OCC(O)CNCC1(N2CCCCC2)CCCCC1 (stereo not drawn)	none
CC(=O)c1c(C)[nH]c(C(=O)OCC(=O)Nc2ccc(F)c(Cl)c2)c1C	TEAD-YAP block 35
COc1ccc(-c2cc(C(=O)Nc3ccc(Oc4ccccc4)cc3)ccn2)cn1	none
CCCNc1ccc2ncc(-c3cccc(C(N)=O)c3)n2n1	TEAD-YAP block 33
CC(=O)N(CN1C(=O)c2ccccc2C1=O)c1ccc(Br)cc1	none
O=C1C(NCCO)=C(Nc2cccc(Cl)c2)C(=O)c2ccccc21	none
Nc1ncc(N=Nc2cc(C(=O)O)ccc2Cl)s1	none
CCc1c(C)nc(-n2nc(C)cc2C)n(CC(=O)Nc2ccc(OC)cc2OC)c1=O	none
Cn1cc(-c2ccc3cnc(Nc4ccc(-n5cnc(-c6ccncc6)n5)cc4)nc3c2)cn1	TEAD-YAP block 45
COc1cccc(-c2cnc(NCc3ccc(F)cc3)n2C)c1	none
CC(CC(=O)O)CC(=O)N1CCCC1c1nc(-c2ccc(F)cc2)c2ccccn12 (stereo not drawn)	none
O=C(Nc1ccc2c(c1)CN(C(=O)C1CCOCC1)CC2)c1ccccc1Cl	TEAD-YAP block 34
CS(=O)(=O)C1=NSC2=NC(=O)/C(=C\c3ccc(Br)o3)C(=N)N21	MITF inh 74
O=C(CN1CCN(S(=O)(=O)c2ccccc2)CC1)c1ccco1	none
Cc1cccc(NC(=O)Cn2c(C)cc(=O)c3ccccc32)c1	TEAD-YAP block 41
Cc1cccc(NC(=O)Cc2nn(C)c(=O)c3ccccc23)c1	TEAD-YAP block 45
COCCNC(=O)c1cc2c(s1)-c1ccccc1S(=O)(=O)C2	none
OCCNc1nc(Nc2ccc3ncccc3c2)nc2c1ncn2-c1ccsc1	TEAD-YAP block 34.6
CCCOC(=O)c1cccc(NC(=O)COc2ccccc2Cl)c1	TEAD-YAP block 45
Cc1nn2c(SCC(=O)c3ccc([N+](=O)[O-])cc3)nnc2[nH]c1=O	none
CCC(C)(C)n1nnnc1CN1CCC(c2nc3ccc(Cl)cc3[nH]2)CC1	TEAD-YAP block 35
O=S(=O)(NCc1ccncc1)c1ccc(Br)s1	TEAD-YAP block 34
COc1cc(C(=O)/C=C/c2cccc(F)c2)ccc1O	TEAD-YAP block 56.5
CCN1CCN(C(=O)CN(c2ccc(F)cc2)S(C)(=O)=O)CC1	none
CCN(CC)c1ccc2c(Cl)c(Br)c(=O)oc2c1	FBW7 act 6.2
COc1ccc(-c2coc3cc(O)ccc3c2=O)cc1	TEAD-YAP block 53!
COc1cc(C(=O)NN=C2CCCC2)cc(OC)c1OC	TEAD-YAP block 62
CCCOCc1cc(CN2CCN(C)CC2)c(O)c2ncccc12	MITF inh 94
OCCC1CN(Cc2cccs2)CCN1Cc1ccccc1F (stereo not drawn)	none
CCCCOc1ccccc1NS(=O)(=O)c1cccc([N+](=O)[O-])c1	none
O=C(C1CCCN(Cc2cccc(Cl)c2)C1)N1CCCCC1 (stereo not drawn)	none
NC(=O)CSc1nc(COc2ccccc2)nc2sc3c(c12)CCCC3	none

Assay outcomes as filed in PubChem BioAssay.
